A selection: hits, their analogues and other compounds. The true share with any hit is near 3.4%.
GPR151 activ = activates the human receptor GPR151; Q8TDV0; PathHunter beta-arrestin GPR151 cells, luminescence; activation, % at 11.2 µM; 1% of 650,000 active; AID 1508602; in the data active means activation above about 4.9%;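 further: 0% = median of compound wells and 100% = cells with positive control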
MITF primary = inhibitors of human MITF. O75030. AlphaScreen MITF homodimerization, bead proximity signal. inhibition, % at 2.6 µM. 0.91% of 650,000 active. AID 1259374; in the data active means inhibition above about 50%;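 further: 0% = vehicle wells with protein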
Target sequence (O75030 whole entry, looked up): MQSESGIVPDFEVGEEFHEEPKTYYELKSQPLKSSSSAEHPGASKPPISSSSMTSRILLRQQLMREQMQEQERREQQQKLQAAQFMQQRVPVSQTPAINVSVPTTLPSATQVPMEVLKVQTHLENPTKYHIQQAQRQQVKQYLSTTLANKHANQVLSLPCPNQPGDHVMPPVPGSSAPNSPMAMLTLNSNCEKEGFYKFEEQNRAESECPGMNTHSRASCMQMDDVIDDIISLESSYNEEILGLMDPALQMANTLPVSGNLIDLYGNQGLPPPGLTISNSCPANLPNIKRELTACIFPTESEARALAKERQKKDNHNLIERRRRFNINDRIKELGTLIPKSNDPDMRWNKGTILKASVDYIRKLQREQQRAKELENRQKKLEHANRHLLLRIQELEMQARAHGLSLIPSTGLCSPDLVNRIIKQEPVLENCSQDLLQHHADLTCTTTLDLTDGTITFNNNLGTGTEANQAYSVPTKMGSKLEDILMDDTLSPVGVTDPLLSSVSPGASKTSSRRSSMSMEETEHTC
FBW7 activator = activators of human E3 ligase FBW7; normalized activity (activation), % at 26.1 µM; Q969H0; AlphaScreen FBW7–phospho-cyclin E peptide binding, activator screen; 0.13% of 650,000 active; in the data active means normalized activity above about 1.9%;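 further: purified mutant Fbw7 with reduced substrate affinity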
TEAD-YAP block = TEAD-YAP interaction inhibition | HEK-TIYL cells, TEAD-Gal4/YAP UAS-luciferase luminescence | inhibition, % at 9.12 µM | 1.4% of 640,000 active | AID 1259422; in the data active means inhibition above about 32%;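 further: 0% = median of test compound wells and 100% = reference inhibitor wells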
* = called active by the depositor; ! = a repeat was not active.

SMILES | GPR151 activ | MITF primary | FBW7 activator | TEAD-YAP block
Cc1c(C(=O)NC2CCCCC2)sc2nc(SCc3cccc([N+](=O)[O-])c3)n(Cc3ccccc3)c(=O)c12 | 0 | 8 | 0 | -4
COc1ccc(C(=O)Nn2c(SCc3cccc(Br)c3)nc3ccccc3c2=O)cc1 | 0 | 0 | 0 | 52*
CC(=O)N1CCc2cc(C(=O)CN3CCN(c4ccc(Cl)cc4)CC3)ccc21 | 1 | -2 | 0 | 44*
COC(=O)CNC(=O)CN1C(=O)NC2(CCC(C)CC2)C1=O (centres undefined) | 1 | 5 | 0 | 4
Cn1ccc(C(=O)Nc2nc3c(s2)CCCC3)n1 | -10 | 26 | 1 | 46*
COc1ccc(C2C(C#N)=C(NC(=O)c3ccccc3OC)Oc3c2ccc2ccccc32)cc1OC (centres undefined) | 3 | 9 | 0 | 6
Nn1c(SCc2cc(=O)oc3cc(O)c(O)cc23)nnc1-c1ccncc1 | 0 | 85* | -1 | -6
Cc1ccc(C)c(NC(=O)CN(C)S(=O)(=O)c2cnc[nH]2)c1 | 0 | 4 | 0 | 1
CN(Cc1ccccc1)c1ccnc2c(-c3ccc(CO)cc3)cnn12 | 0 | -12 | 0 | -39
Cc1ccc(N2C(=O)CS/C2=C(/C#N)C(=O)NCC2CCCO2)cc1 (centres undefined) | 0 | 20 | 0 | -2
c1ccc(Nc2nc3nonc3nc2N2CCCCCC2)cc1 | 2 | -8 | 0 | 37*
CCOC(=O)c1c(-c2ccco2)csc1NC(=O)CN1CCN(C)CC1 | -1 | 16 | 0 | -2
Nc1ccc(-c2nc3ncc(Cl)cc3[nH]2)cc1 | -2 | 8 | 0 | 35*
CCc1ccc(CNC(=O)Cc2ccc(NC(=O)C3=C(C)OCCS3)cc2)cc1 | 1 | 4 | 0 | 35*
Cc1ccc(Cl)c(OCC(=O)Nc2nccs2)c1 | 0 | 10 | 0 | 56*
Cc1ccc(-c2nnc(Nc3ccccc3)c3ccccc23)cc1S(=O)(=O)N1CCOCC1 | 2 | -11 | 0 | 3
CS(=O)(=O)Nc1ccc(C(=O)Nc2ccc3ccccc3c2)cc1 | -3 | 1 | 0 | -35
CCOC(=O)c1cnc2c(OC)cccc2c1NCCc1ccccc1 | 0 | -5 | 0 | 0
CCN1/C(=C/c2cccc[n+]2C)C=Cc2cc(C)ccc21 | 1 | 7 | 0 | 81*
COc1ccc(C2NC(=O)NC(C)=C2C(=O)Nc2ccc(Br)cc2)cc1 (centres undefined) | -1 | 5 | 1 | 47*
O=Cc1cc(=O)n2c3c(cccc13)CCC2 | 0 | 6 | 0 | -5
COc1cc(Nc2nc(NCCN3CCOCC3)c3ncn(-c4ccccc4)c3n2)cc(OC)c1OC | 0 | 7 | 1 | 42*
CCOc1ccc(OCc2cccc(C(=O)OC)c2)cc1 | 1 | -30 | 0 | 85*
CC(=O)N1CCN(Cc2ccc3c(c2)CN(C(=O)Cc2cccc(Cl)c2)CCO3)CC1 | 0 | -6 | 0 | -7
Cc1ccc(NC(=S)N(Cc2ccccc2)Cc2cccs2)cc1Cl | 0 | -5 | 0 | 36*
SMILES | GPR151 activ | MITF primary | FBW7 activator | TEAD-YAP block
S=C(Nc1ccc(Oc2ccccc2)cc1)N(Cc1ccccc1)Cc1cccnc1 | 1 | 3 | 0 | -5
CC(=O)Nc1cccc(Nc2nc3ccccc3n3nnnc23)c1 | 0 | 9 | 0 | -14
CCOc1ccc(NC(=O)Nc2cccc(C(C)=O)c2)c([N+](=O)[O-])c1 | 0 | 13 | 0 | 6
COc1cc(OC)cc(C(=O)N2CCC(C(=O)Nc3cccc(C(F)(F)F)c3)CC2)c1 | -1 | 16 | 0 | -8
CCOCCCNC(=O)/C(C#N)=C/c1ccc(Cl)c([N+](=O)[O-])c1 | -3 | 16 | 1 | 5
C=CCN(CC=C)CCOc1ccccc1OC(C)C | 2 | 35 | 0 | -5
CCOc1cc(/C=C2\SC(N)=NC2=O)ccc1OC(=O)c1cccs1 | -2 | -1 | 0 | 35*
CC(=O)Oc1ccc(-c2csc(Nc3cccc(O)c3)n2)cc1 | -1 | 1 | 0 | -29
Nc1ccc(-c2cnn3c(NCc4cccs4)ccnc23)cc1 | 0 | -12 | -1 | 71*
Cc1c(C(=O)OCCOC(C)C)[nH]c2c1C(=O)CC(c1ccccc1)C2 (centres undefined) | 1 | 11 | 0 | 48*
Cc1ccc(NC(=O)CN(C)CC(=O)Nc2ccc(F)c(F)c2F)c(Cl)c1 | -1 | 5 | 0 | -4
O=C(c1cc([N+](=O)[O-])ccc1N1CCN(CCO)CC1)N1CCOCC1 | 1 | -1 | 0 | 3
C/C(=N\Nc1ncc(Cl)cc1Cl)c1ccccn1 | -1 | 19 | 0 | 82*
COc1ccc(-c2nc(NCCN3CCOCC3)c3ncn(-c4ccsc4)c3n2)cc1 | 1 | 8 | 0 | 51*
CCc1c(C)sc(NC(=O)COc2ccc(Br)cc2)c1C#N | 0 | 6 | 0 | 5
CN=c1scc(-c2ccccc2F)n1/N=C/c1ccc(O)c(O)c1O | -5 | 4 | 0 | 89*
CC(=O)c1cccc(NC(=O)/C(=C/c2ccccc2)NC(=O)c2ccccc2)c1 | 1 | -2 | 0 | -5
CCN(CC)C(=O)c1ccc(Oc2nnnn2-c2ccccc2)c(OC)c1 | 0 | 10 | 0 | 32*
C/C(CC(C)C)=N\NC(=O)c1cccc(O)c1 | -2 | 8 | 0 | 40*
O=C(NC1CCCCC1)NC1(C(=O)NCCCN2CCOCC2)CCCCC1 | 0 | 11 | 1.9* | 3
Oc1ccc(CCNc2nc(Nc3ccc4ncccc4c3)nc3nc[nH]c23)cc1 | 0 | 11 | 0 | 45*
O=C(c1ccco1)N1CCN(C2=CC(=O)N(c3cccc(Cl)c3)C2=O)CC1 | 0 | -2 | 0 | -1
CC(C)C(CO)Nc1nccn2c(-c3cccc(NS(C)(=O)=O)c3)cnc12 (centres undefined) | -1 | -8 | -1 | 55*
COc1ccc2nc(NC(=O)c3sc4ccccc4c3Cl)sc2c1 | 0 | -8 | 0 | -9
CC(=O)Nc1ccc(Nc2nc(N3CCC(N4CCOCC4)CC3)nc3c2ncn3-c2ccsc2)cc1 | -1 | -8 | 0 | 46*
SMILES | GPR151 activ | MITF primary | FBW7 activator | TEAD-YAP block
O=C(CCl)NCCSc1ccc(Cl)cc1 | 1 | -2 | 0 | 57*
Cc1ccnc(NC(c2ccco2)c2c(C)[nH]c3ccccc23)c1 (centres undefined) | 0 | -9 | 0 | 38*
CCOc1ccc(N=Cc2sc3ccccc3c2O)cc1 | -10 | -9 | 0 | 88*
COc1ccc(-c2csc(Nc3cccc(O)c3)n2)cc1 | 1 | 12 | 0 | 41*
O=C(c1cc(COc2cccc3cnccc23)on1)N1CCCC(CCCO)C1 (centres undefined) | 0 | 10 | 0 | 65*
COc1ccc(Cl)cc1C(=O)Nc1nc2ccc(S(C)(=O)=O)cc2s1 | -1 | 5 | 0 | -3
O=C(CSc1nnc(-c2ccncc2)o1)c1cccc([N+](=O)[O-])c1 | 0 | -2 | 0 | -12
COc1ccc2cc(-c3csc(N)n3)ccc2c1 | -5 | 10 | 0 | 32*
O=C(CCl)Nc1ccc(CN2CCCCC2)cc1 | -1 | 16 | 0 | -4
COc1ccccc1N1CCN(c2ncnc3sc(C(=O)N4CCCC4)c(C)c23)CC1 | 1 | 12 | 1 | -1
